# According to ChEMBL document CHEMBL3988442, “University of Dundee, Small-Polar-MMV Screening Library” (2021):
# Out of some 48,000 compounds screened, about 13,000 (27%) showed an effect of 50% or more. The list shows a part of the results.
# Test system: Wolbachia pipientis
# Assay: Anti-Wolbachia Cell-Based Screen
# Assay type: functional
# Set-up: scale not given: in the data most compounds retested in dose-response had high values
# Details: 5 µM
row,SMILES,Percent Effect
1,CN(Cc1cc(Br)cn1C)C(=O)c1ccsc1,-18.58%
2,CC(Cn1cccn1)NC(=O)Nc1ccc(N2CCCCC2)nc1 (centres undefined),-23.5%
3,CNc1ncccc1CN1CCN(C(C)=O)CC(C(N)=O)C1 (centres undefined),106.9%
4,O=C(CCC1CCCO1)NCc1ccnc(-n2cccn2)c1 (centres undefined),-9.533%
5,CN1[C@H](Cn2cncn2)C[C@@H]2CN(Cc3ccsc3)CC[C@@H]21.O=C(O)C(F)(F)F.O=C(O)C(F)(F)F,-21.59%
6,O[C@H]1CCN(CC2CCOC2)[C@H]1Cc1ccncc1 (some centres undefined),-12.65%
7,Cc1cnc(C(=O)N2CCC3(CCCN(c4nncs4)C3)C2)cn1 (centres undefined),-22.67%
8,COCC(=O)N1CCCC(c2nc(N)ncc2-c2cccc(F)c2)C1 (centres undefined),111.1%
9,COc1ccc(-c2n[nH]c(C)c2CC(=O)N2CCOCC2)cc1,82.2%
10,COCCOc1ccc(NC(=O)N2CCCC2c2ccncc2)cn1 (centres undefined),-3.019%
11,COc1cc(-c2n[nH]c(CC#N)n2)cc(OC)c1OC,137.1%
12,COc1cccc2cc(CNCc3ccnc(N4CCOCC4)c3)oc12,-10.04%
13,c1cncc(-c2ccc3c(c2)CCC32CCNCC2)c1,-33.05%
14,Cc1noc(C)c1C(=O)N1CC[C@H]2C[C@@H](c3nccs3)O[C@@H]2C1,-4.112%
15,O=C(CCOc1ccc(Br)cc1)N1CCN(c2cnccn2)CC1,108.9%
16,Fc1ccc(CN2CCCC(c3cc4ncccc4[nH]3)C2)cc1 (centres undefined),39.65%
17,Fc1cccc(OC2CCN(CCn3cc4ccccc4n3)CC2)c1,89.5%
18,CN(Cc1nncn1C)C(=O)c1cc(COc2ccccc2F)[nH]n1,-12.02%
19,c1ccc(OCCCN2CCOC(CNc3cccnn3)C2)cc1 (centres undefined),96.43%
20,CC1CCC(N2CCC(NS(=O)(=O)CCOC(C)C)CC2)CC1 (centres undefined),-12.56%
21,COCCCN1CCN(c2ncnc3nc(C)cc(C)c23)CC1,-12.49%
22,COCCN(Cc1cnn(C)c1)C(=O)C1COc2c(cccc2OC)C1 (centres undefined),-6.746%
23,CC(O)c1cn(CC2CCN(C(=O)c3cscn3)CC2)nn1 (centres undefined),-31.81%
24,CC(C)OCCC1CCCCN1S(C)(=O)=O (centres undefined),3.961%
25,CCC(Nc1ncnc2sc(C(=O)O)c(C)c12)c1ccnn1C (centres undefined),-0.5167%

row,SMILES,Percent Effect
1,CCC[C@@H]1CN(C(=O)c2cc3ccccc3cc2O)C[C@H]1N(C)C,2.808%
2,COc1cc(Oc2ccc(C(F)(F)F)cn2)ccc1CN1CCCC1,2.757%
3,Cc1ccoc1C(=O)NCC(c1ccccc1Cl)N1CCOCC1 (centres undefined),-4.275%
4,CCOc1cccc(COC(=O)c2ccc(F)cn2)n1,-9.322%
5,O=C(NCCSC1CCCC1)c1cc(C2CC2)on1,6.284%
6,COC[C@H]1CNC(=O)[C@@H]2CCN(Cc3ccc(F)cc3)CC[C@H]12.O=C(O)C(F)(F)F,-11.52%
7,Cl.c1cc(CNCc2ccnc(N3CCCC3)c2)c2c(c1)OCCO2,3.03%
8,CC(c1nc(C2CC2)no1)N1CCN(CCOCC(F)(F)F)CC1 (centres undefined),15.62%
9,Cc1cnn(C2CCCN(C(=O)c3cccc4c3OCO4)C2)c1 (centres undefined),104.2%
10,c1cc2c(c(-c3cc(N4CCOCC4)ncn3)c1)CCNC2,6.934%
11,Cn1cnnc1C1CCCN(C(=O)c2cc(Cl)c3c(c2)OCO3)C1 (centres undefined),-3.548%
12,Cc1c(C)c(C)c2[nH]c(-c3cn(C4CCNCC4)nn3)nc2c1C,5.399%
13,Cc1nnc([C@H]2C[C@@H]3CCN(C(=O)C4CCOCC4)C[C@H]3O2)[nH]1,-13.79%
14,Fc1cccc(CN2CCOC3(COCCN(CC4CC4)C3)C2)c1.O=C(O)C(F)(F)F.O=C(O)C(F)(F)F (centres undefined),100.6%
15,CC(C)CN1CCn2c(nc3cc(C(=O)NC(C)C)ccc32)C1,121.2%
16,COC1COC2(CCN(C(=O)c3ccc4ccccc4c3)CC2)C1 (centres undefined),112.4%
17,O=C(O)C(F)(F)F.O=C(O)C(F)(F)F.c1cncc(COCc2nnc3n2CCN(Cc2ccoc2)C3)c1,7.608%
18,O=C1CCCN1CCCN1CCCC1Cn1cccn1 (centres undefined),2.247%
19,CCc1ncc(C(=O)N(C)C2Cc3ccccc3C2)cn1,0.7414%
20,CO[C@H]1CN(C(=O)c2cc3ccccc3[nH]2)CC[C@H]1N,117%
21,CCOc1c(OC)cc(/C=C/c2ncc(C(=O)NC)s2)cc1OC,-0.7468%
22,CC(=O)N1CCOC(c2c(C(=O)O)sc3ccccc23)C1 (centres undefined),123%
23,CCc1ccc(CN2C[C@@H]3COC[C@H](NS(C)(=O)=O)[C@@H]3C2)o1.O=C(O)C(F)(F)F,136.7%
24,COCCN1CCCC2(CCN(C(=O)c3cnc(O)cn3)C2)C1=O (centres undefined),-81.96%
